About 83,000 compounds went through this panel and 20% of them were active in at least one assay; those are over-represented in the sample as a whole.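 Single-dose data. Exposure time 48 hours. Values below 10 considered active.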 The source made the active and inactive calls.
Key:
Experiment in all cases: NCI-60 one-dose screen, 48 h (100 = growth as untreated, 0 = no growth, -100 = all killed)
Conditions in all cases: 10 µM unless noted
DU-145 prostate = test system: DU-145 prostate
K-562 leukemia = test system: K-562 leukemia
MALME-3M melanoma = test system: MALME-3M melanoma
MDA-MB-231 breast = test system: MDA-MB-231 breast
RXF 393 renal = test system: RXF 393 renal
SF-268 CNS = test system: SF-268 CNS
SF-295 CNS = test system: SF-295 CNS
SF-539 CNS = test system: SF-539 CNS
UACC-257 melanoma = test system: UACC-257 melanoma
M14 melanoma = test system: M14 melanoma

Measured: growth

Cc1ccc([C@H]2c3[nH]c4ccccc4c3C[C@H]3C(=O)N(CCCCCCC(=O)NO)CC(=O)N23)s1
inactive: DU-145 prostate 71.5% | K-562 leukemia 35.8% | MALME-3M melanoma 22.9% | MDA-MB-231 breast 72.2% | RXF 393 renal 59.7% | SF-268 CNS 88.5% | SF-295 CNS 78.1% | SF-539 CNS 58% | UACC-257 melanoma 53.5% | M14 melanoma 63.5%

C#CCOc1ccc(/C=N/Nc2nc(-c3ccc(OC)cc3)cs2)cc1
inactive: DU-145 prostate 78.7% | K-562 leukemia 47.7% | MALME-3M melanoma 83.9% | MDA-MB-231 breast 91.3% | RXF 393 renal 99.1% | SF-268 CNS 87.2% | SF-295 CNS 66.8% | SF-539 CNS 97.3% | UACC-257 melanoma 76.1% | M14 melanoma 93.1%

COc1ccc(-c2nc(C#N)c(N3CCC(S(=O)(=O)N4CCOCC4)CC3)o2)cc1
inactive: DU-145 prostate 100% | K-562 leukemia 98.8% | MALME-3M melanoma 107% | MDA-MB-231 breast 95.1% | RXF 393 renal 108% | SF-268 CNS 94.2% | SF-295 CNS 102% | SF-539 CNS 97.5% | UACC-257 melanoma 109% | M14 melanoma 109%

O=c1c2cc(-c3ccc(F)cc3F)ccc2n(Nc2ccccc2)c(=O)n1-c1cccc(C(F)(F)F)c1
inactive: DU-145 prostate 26.6% | SF-268 CNS 22% | SF-539 CNS 18% | M14 melanoma 21.6%
active: K-562 leukemia 6.95% | MALME-3M melanoma -18.4% | MDA-MB-231 breast -5.2% | RXF 393 renal 5.77% | SF-295 CNS -2.47% | UACC-257 melanoma -1.25%

Cc1cc(=O)[nH]c(O)c1C#N
inactive: DU-145 prostate 108% | K-562 leukemia 99.2% | MALME-3M melanoma 105% | MDA-MB-231 breast 98.2% | RXF 393 renal 114% | SF-268 CNS 103% | SF-295 CNS 102% | SF-539 CNS 97% | UACC-257 melanoma 100% | M14 melanoma 94.4%

Cn1c2nc3ccccc3c-2cc2ccccc21
inactive: DU-145 prostate 30.9% | K-562 leukemia 21.1% | MALME-3M melanoma 36.6% | MDA-MB-231 breast 36.1% | RXF 393 renal 43.3% | SF-268 CNS 57.3% | SF-295 CNS 39.6% | SF-539 CNS 39.1% | UACC-257 melanoma 49.2% | M14 melanoma 48.3%

O=C(CCCCCCNC(=O)C(O)(O)C(F)(F)F)Nc1ncc(-c2ccc(Br)cc2)s1
active: DU-145 prostate 3.81% | RXF 393 renal -52.8% | SF-268 CNS 1.89% | SF-295 CNS -29.3% | UACC-257 melanoma 9.48% | M14 melanoma 8.94%
inactive: K-562 leukemia 11.8% | MALME-3M melanoma 19.9% | MDA-MB-231 breast 19.7% | SF-539 CNS 12.1%

CC(=C(c1ccc(OCCN(C)C)cc1)c1ccc(OCCN(C)C)cc1)c1ccc(Cl)cc1
active: DU-145 prostate -73.6% | K-562 leukemia -9.65% | MALME-3M melanoma -79.9% | MDA-MB-231 breast -75.4% | RXF 393 renal -86.6% | SF-268 CNS -47.7% | SF-295 CNS -78.1% | SF-539 CNS -83% | UACC-257 melanoma -69.6% | M14 melanoma -63.5%

COc1ccc(C2C(C#N)=C(/N=C/c3ccc(Cl)cc3)Oc3c2sc2c(C)cccc32)cc1 (stereo not given)
inactive: DU-145 prostate 26.1% | MALME-3M melanoma 50.2% | MDA-MB-231 breast 33.9% | SF-268 CNS 52.9% | UACC-257 melanoma 70.9%
active: K-562 leukemia 9.73% | RXF 393 renal -5.77% | SF-295 CNS 8.79% | SF-539 CNS 1.34% | M14 melanoma 0.955%

COc1cc2oc(-c3cccc(NC(=O)[C@@H](N)C(C)C)c3)cc(=O)c2c(OC)c1OC
inactive: DU-145 prostate 105% | K-562 leukemia 105% | MALME-3M melanoma 110% | MDA-MB-231 breast 99.2% | RXF 393 renal 107% | SF-268 CNS 107% | SF-295 CNS 96.7% | SF-539 CNS 95.9% | UACC-257 melanoma 108% | M14 melanoma 111%

CCc1cc(OC(=O)N2CCN(CCC(C)(COC(C)(C)C)COC(C)(C)C)CC2)ccc1Nc1cc(-c2ccc(-n3cccn3)cc2)[nH]n1
inactive: DU-145 prostate 84% | K-562 leukemia 52.1% | MALME-3M melanoma 89.7% | MDA-MB-231 breast 83.5% | RXF 393 renal 41% | SF-268 CNS 73.8% | SF-295 CNS 85.1% | SF-539 CNS 88.8% | UACC-257 melanoma 92.9% | M14 melanoma 97.6%

Cc1ccc(C(=O)CSc2nnc(-c3ccc(-c4ccc(Cl)cc4)nc3C)o2)cc1
inactive: DU-145 prostate 115% | K-562 leukemia 101% | MALME-3M melanoma 96.1% | MDA-MB-231 breast 92.6% | RXF 393 renal 119% | SF-268 CNS 105% | SF-295 CNS 92.5% | SF-539 CNS 97.6% | UACC-257 melanoma 118% | M14 melanoma 98.2%

CC1(C)C=Cc2cc(/C(N)=N/C(N)=N/c3nc4ccccc4s3)ccc2O1
inactive: DU-145 prostate 94.9% | K-562 leukemia 57.6% | MALME-3M melanoma 104% | MDA-MB-231 breast 77.5% | RXF 393 renal 103% | SF-268 CNS 93.2% | SF-295 CNS 81.6% | SF-539 CNS 97.3% | UACC-257 melanoma 104% | M14 melanoma 103%

Clc1ccc2[nH]cc(-c3nn4cc(-c5ccncc5)nc4s3)c2c1
inactive: DU-145 prostate 53.1% | K-562 leukemia 49% | MALME-3M melanoma 26.9% | MDA-MB-231 breast 50.8% | RXF 393 renal 79% | SF-268 CNS 39.1% | SF-295 CNS 71% | SF-539 CNS 25.8% | UACC-257 melanoma 90.7% | M14 melanoma 67.7%

CCCCN1C(=O)/C(=c2\sc3n(c2=O)C2C(NN=3)N(CC)C(=O)N2CC)c2cccc(C)c21 (stereo not given)
active: SF-539 CNS -7.82%
inactive: DU-145 prostate 37.6% | K-562 leukemia 15% | MALME-3M melanoma 54.5% | MDA-MB-231 breast 60% | RXF 393 renal 11.9% | SF-268 CNS 56.2% | SF-295 CNS 29.1% | UACC-257 melanoma 89.4% | M14 melanoma 27%

CCc1cccc2c3c(sc12)C(c1ccc(F)cc1)C(C#N)=C(/N=C/c1ccc(Cl)cc1)O3 (stereo not given)
active: RXF 393 renal -7.19% | SF-295 CNS 6.46% | SF-539 CNS -6.53% | M14 melanoma 9.94%
inactive: DU-145 prostate 29% | K-562 leukemia 10.5% | MALME-3M melanoma 57.2% | MDA-MB-231 breast 30.3% | SF-268 CNS 43.5% | UACC-257 melanoma 69.4%

O=C(/C=C/c1ccccc1)c1cccc(O)c1
inactive: DU-145 prostate 105% | K-562 leukemia 71.6% | MALME-3M melanoma 104% | MDA-MB-231 breast 105% | RXF 393 renal 92.4% | SF-268 CNS 104% | SF-295 CNS 98.3% | SF-539 CNS 103% | UACC-257 melanoma 101% | M14 melanoma 95.1%

N#CC1=C2NCCCNc3oc(nc3C#N)Cc3ccccc3CC(=N1)O2
inactive: DU-145 prostate 99% | K-562 leukemia 12% | MALME-3M melanoma 97.8% | MDA-MB-231 breast 97.6% | RXF 393 renal 93.2% | SF-268 CNS 101% | SF-295 CNS 108% | SF-539 CNS 99.2% | UACC-257 melanoma 92.2% | M14 melanoma 86.4%

COC(=O)N1CCN(CCNCc2ccc(NC(=O)c3ccc(C)c(C#Cc4cnc5cccnn45)c3)cc2C(F)(F)F)CC1
inactive: DU-145 prostate 44.9% | SF-268 CNS 28.2%
active: K-562 leukemia 5.18% | MALME-3M melanoma -49.1% | MDA-MB-231 breast -9.19% | RXF 393 renal -47.2% | SF-295 CNS -25.1% | SF-539 CNS -15.9% | UACC-257 melanoma -10.6% | M14 melanoma 8.75%

CN1CCN(Cc2ccc(NC(=O)c3cncc(C#Cc4cnc5ccc(OCC6COC6)nn45)c3)cc2C(F)(F)F)CC1
active: DU-145 prostate -83.1% | K-562 leukemia 0.233% | MALME-3M melanoma -88.2% | MDA-MB-231 breast -63% | RXF 393 renal -78.5% | SF-268 CNS -70.2% | SF-295 CNS -93.7% | SF-539 CNS -88.2% | UACC-257 melanoma -51.6% | M14 melanoma -86.8%

N#Cc1nc(-c2ccc(Cl)cc2)oc1N1CCC(S(=O)(=O)N2CCOCC2)CC1
inactive: DU-145 prostate 105% | K-562 leukemia 101% | MALME-3M melanoma 99.2% | MDA-MB-231 breast 94.7% | RXF 393 renal 99.8% | SF-268 CNS 96.6% | SF-295 CNS 102% | SF-539 CNS 93.6% | UACC-257 melanoma 108% | M14 melanoma 107%

COC(=O)[C@@H](Cc1c[nH]c2ccccc12)NC(=O)CCCCOc1cc(O)c2c(=O)cc(-c3ccccc3)oc2c1
inactive: DU-145 prostate 93.3% | K-562 leukemia 83.6% | MALME-3M melanoma 94.3% | MDA-MB-231 breast 81.7% | RXF 393 renal 76.8% | SF-268 CNS 84.2% | SF-295 CNS 91.2% | SF-539 CNS 90.3% | UACC-257 melanoma 97.1% | M14 melanoma 97.2%

CNC(=O)c1cc(-n2ccc3cc(NC(=O)Nc4ccc(N5CCN(C)CC5)c(C(F)(F)F)c4)ccc32)ccn1
inactive: DU-145 prostate 86.5% | MDA-MB-231 breast 61.5% | SF-268 CNS 83.4% | UACC-257 melanoma 72.2% | M14 melanoma 59%
active: K-562 leukemia -53.3% | MALME-3M melanoma 2.37% | RXF 393 renal -27.7% | SF-295 CNS -47.2% | SF-539 CNS 1.48%

COc1cc(C(=O)c2cc(C(C)=O)c3c(C)cccn23)cc(OC)c1OC
inactive: DU-145 prostate 107% | K-562 leukemia 94.6% | MALME-3M melanoma 89.1% | MDA-MB-231 breast 76.1% | RXF 393 renal 81.1% | SF-268 CNS 106% | SF-295 CNS 109% | SF-539 CNS 97.5% | UACC-257 melanoma 98.2% | M14 melanoma 96.1%

CC(C)(C)OC(=O)Nc1ccc(-c2cccc(Oc3ccc4nnc(Cl)n4n3)c2)cc1
inactive: DU-145 prostate 82.7% | K-562 leukemia 31.2% | MALME-3M melanoma 106% | MDA-MB-231 breast 83.8% | RXF 393 renal 89.8% | SF-268 CNS 104% | SF-295 CNS 84.1% | SF-539 CNS 92.7% | UACC-257 melanoma 87.1% | M14 melanoma 65.9%

CC(C)NC(=O)c1cc(-c2ccc(NC(=O)Nc3ccc(F)cc3)cc2)nc2cccnc12
inactive: DU-145 prostate 114% | K-562 leukemia 110% | MALME-3M melanoma 118% | MDA-MB-231 breast 97.8% | RXF 393 renal 123% | SF-268 CNS 109% | SF-295 CNS 97.7% | SF-539 CNS 102% | UACC-257 melanoma 102% | M14 melanoma 102%

CC(=O)c1c([Si](C)(C)C)c2cc(C#N)ccn2c1C(=O)c1ccc(Br)cc1
inactive: DU-145 prostate 99.9% | K-562 leukemia 82.4% | MALME-3M melanoma 92.9% | MDA-MB-231 breast 85.4% | RXF 393 renal 78.5% | SF-268 CNS 79.1% | SF-295 CNS 90.9% | SF-539 CNS 95.5% | UACC-257 melanoma 101% | M14 melanoma 97.4%
